From the supplement of paper PMC10849652
The full data set covers some 8,800 targets. This sample favours those with a hit. About 0.5% of all pairs of compound and target were hits.

What was measured:
Test in all cases: log2 fold change, soluble protein after heating vs DMSO (PISA); higher = thermal stabilisation; K562 lysate, 10 uM; active = over 0.2 and 3.5 SD of the protein, either way, in both replicates (recomputed)
ibrutinib = compound: C=CC(=O)N1CCC[C@@H](n2nc(-c3ccc(Oc4ccccc4)cc3)c3c(N)ncnc32)C1 [ibrutinib]
How it was run: (§1)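 Pellets of K562 cells were dounce-homogenised in PBS pH 7.4 with 1 mM MgCl2, and the crude extract was held at 1 mg/mL protein for a 30 min treatment with 10 μM compound. Aliquots were heated for 3 min over 48°C-58°C and pooled before NP-40 was added to 0.5% at 4°C. The supernatant from 21,000xg for 90 min was quantified by TMTpro 16plex LC-MS/MS with channel sums equalised. Values are reported from duplicates as log-two fold change in thermal stability relative to solvent controls.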

[1] = compound: CC(=O)c1cnc2ccc(-c3cc(Cl)c(O)c(Cl)c3)nc2c1N[C@H]1CC[C@H](CN(C)C)CC1
How it was run: as §1

ralimetinib = compound: CC(C)(C)Cn1c(N)nc2ccc(-c3[nH]c(C(C)(C)C)nc3-c3ccc(F)cc3)nc21 [ralimetinib]
How it was run: as §1

[2] = compound: CC(C)(O)CC(=O)NCCn1ccc2ncnc(Nc3ccc(Oc4cccc(C(F)(F)F)c4)c(Cl)c3)c21
How it was run: as §1

[3] = compound: CC(C)C1=C2N=C(C=C(N2N=C1)NCC3=CC=CC=C3)NCCCCCCN
How it was run: as §1

[4] = compound: CC1=C(C(CC(=O)N1)C2=CC=C(C=C2)C(F)(F)F)C(=O)NC3=C(C=C4C(=C3)C=NN4)F
How it was run: as §1

[5] = compound: CC1=C(C2=C(C=C1)C(=O)C3=CC=CC=C3N2CCCN)C
How it was run: as §1

[6] = compound: CC1=C(C=C(C=C1)NC(=O)C2=CC(=CC=C2)C(C)(C)C#N)NC3=CC4=C(C=C3)N=CN(C4=O)C
How it was run: as §1

[7] = compound: CC1=C(C=C(C=C1)NC(=O)C2=CC(=CC=C2)N(C)C)NC(=O)C3=CC=C(C=C3)O
How it was run: as §1

[8] = compound: CC1=CC=C(C=C1)SC2=C3C=C(SC3=CN=C2)C(=O)N
How it was run: as §1

Measured: log2 fold change

RAP1GAP isoform 4 (UniProt P47736)
UniProt P47736, sequence (P47736 whole entry, looked up): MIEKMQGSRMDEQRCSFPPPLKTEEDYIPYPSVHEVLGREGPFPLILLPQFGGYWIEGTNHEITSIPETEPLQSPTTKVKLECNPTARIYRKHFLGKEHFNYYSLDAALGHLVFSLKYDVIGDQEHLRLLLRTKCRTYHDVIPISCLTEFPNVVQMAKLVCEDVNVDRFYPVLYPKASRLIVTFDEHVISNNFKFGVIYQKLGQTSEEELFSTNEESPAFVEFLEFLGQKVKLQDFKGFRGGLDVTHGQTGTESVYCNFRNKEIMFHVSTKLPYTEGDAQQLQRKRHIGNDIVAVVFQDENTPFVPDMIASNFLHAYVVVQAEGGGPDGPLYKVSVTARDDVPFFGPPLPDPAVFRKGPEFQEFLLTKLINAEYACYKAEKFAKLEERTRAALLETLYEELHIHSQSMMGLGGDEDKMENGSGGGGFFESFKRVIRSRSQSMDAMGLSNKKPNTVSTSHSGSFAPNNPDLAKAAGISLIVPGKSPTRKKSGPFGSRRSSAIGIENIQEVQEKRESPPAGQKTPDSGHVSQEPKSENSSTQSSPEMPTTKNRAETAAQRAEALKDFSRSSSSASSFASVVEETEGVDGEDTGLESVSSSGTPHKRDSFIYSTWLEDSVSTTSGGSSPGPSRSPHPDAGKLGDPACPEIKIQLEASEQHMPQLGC
inactive: ibrutinib -0.024 | [1] 0.018 | ralimetinib 0.068 | [2] -0.037 | [3] 0.051 | [4] 0.003 | [5] -0.008 | [6] 0.056 | [7] -0.009 | [8] -0.012

RELN (UniProt P78509)
active: [1] -0.237
inactive: ibrutinib 0.011 | ralimetinib 0.011 | [2] -0.038 | [3] -0.039 | [4] -0.01 | [5] 0 | [6] -0.002 | [7] 0.041 | [8] 0.09

RHAG (UniProt Q02094)
UniProt Q02094, sequence (Q02094 whole entry, looked up): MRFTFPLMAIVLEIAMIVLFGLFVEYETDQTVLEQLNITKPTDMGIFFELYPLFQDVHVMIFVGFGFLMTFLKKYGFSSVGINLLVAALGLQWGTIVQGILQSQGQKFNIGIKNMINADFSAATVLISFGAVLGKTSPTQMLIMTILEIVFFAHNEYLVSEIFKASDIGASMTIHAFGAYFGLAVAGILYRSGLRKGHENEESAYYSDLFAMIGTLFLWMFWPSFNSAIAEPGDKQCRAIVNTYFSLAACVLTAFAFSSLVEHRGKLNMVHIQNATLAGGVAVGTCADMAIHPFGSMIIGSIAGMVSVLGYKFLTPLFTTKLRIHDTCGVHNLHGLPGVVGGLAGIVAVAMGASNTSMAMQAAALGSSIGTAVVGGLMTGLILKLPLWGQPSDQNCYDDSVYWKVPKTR
inactive: ibrutinib 0.004 | [1] -0.035 | ralimetinib -0.001 | [2] -0.068 | [3] 0.042 | [4] 0.09 | [5] -0.056 | [6] 0.08 | [7] 0.008 | [8] -0.003

RPL37A (UniProt P61513)
inactive: ibrutinib -0.005 | [1] 0.002 | ralimetinib -0.041 | [2] 0.03 | [3] -0.009 | [4] -0.021 | [5] -0.032 | [6] 0.038 | [7] 0.004 | [8] 0.051

RPS26P11 (UniProt Q5JNZ5)
inactive: ibrutinib -0.037 | [1] 0.004 | ralimetinib 0.008 | [2] -0.034 | [3] -0.019 | [4] -0.013 | [5] -0.034 | [6] 0.024 | [7] 0.025 | [8] 0.016

RFC3 (UniProt P40938)
UniProt P40938, sequence (P40938 whole entry, looked up): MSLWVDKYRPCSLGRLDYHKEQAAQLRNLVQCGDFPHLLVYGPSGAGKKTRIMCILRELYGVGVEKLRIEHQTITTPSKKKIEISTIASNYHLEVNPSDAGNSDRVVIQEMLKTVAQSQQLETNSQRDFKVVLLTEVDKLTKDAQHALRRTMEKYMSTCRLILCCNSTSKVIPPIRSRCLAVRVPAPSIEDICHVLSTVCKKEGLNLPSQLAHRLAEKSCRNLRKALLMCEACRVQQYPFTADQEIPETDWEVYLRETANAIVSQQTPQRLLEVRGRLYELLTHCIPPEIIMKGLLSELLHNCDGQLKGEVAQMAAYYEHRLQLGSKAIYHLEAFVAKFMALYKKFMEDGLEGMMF
inactive: ibrutinib 0.024 | [1] 0.131 | ralimetinib 0.03 | [2] -0.012 | [3] -0.04 | [4] 0.004 | [5] -0.034 | [6] 0.002 | [7] 0.042 | [8] -0.008

RPS6KA3 (UniProt P51812)
UniProt P51812, sequence (P51812 whole entry, looked up): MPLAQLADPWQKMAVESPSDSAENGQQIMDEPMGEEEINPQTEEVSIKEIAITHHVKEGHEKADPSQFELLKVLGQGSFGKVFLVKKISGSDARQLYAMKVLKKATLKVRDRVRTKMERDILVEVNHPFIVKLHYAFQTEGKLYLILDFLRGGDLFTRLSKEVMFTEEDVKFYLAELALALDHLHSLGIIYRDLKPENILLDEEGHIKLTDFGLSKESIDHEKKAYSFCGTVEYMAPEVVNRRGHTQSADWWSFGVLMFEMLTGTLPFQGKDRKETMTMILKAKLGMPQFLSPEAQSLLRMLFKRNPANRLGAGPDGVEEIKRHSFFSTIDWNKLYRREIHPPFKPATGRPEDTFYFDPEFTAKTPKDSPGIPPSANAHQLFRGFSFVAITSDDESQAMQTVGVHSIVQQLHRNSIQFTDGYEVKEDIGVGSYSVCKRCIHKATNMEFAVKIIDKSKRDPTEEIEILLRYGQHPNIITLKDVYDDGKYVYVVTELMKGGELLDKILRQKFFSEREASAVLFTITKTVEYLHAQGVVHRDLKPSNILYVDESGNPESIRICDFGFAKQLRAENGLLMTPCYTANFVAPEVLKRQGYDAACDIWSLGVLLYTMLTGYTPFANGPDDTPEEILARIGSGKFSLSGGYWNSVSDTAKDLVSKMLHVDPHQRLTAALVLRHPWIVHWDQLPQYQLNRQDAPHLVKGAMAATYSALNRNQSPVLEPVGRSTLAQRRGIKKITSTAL
active: [1] 0.56
inactive: ibrutinib -0.04 | ralimetinib -0.004 | [2] -0.032 | [3] -0.11 | [4] -0.043 | [5] -0.02 | [6] -0.061 | [7] 0.006 | [8] -0.039

RDH14 (UniProt Q9HBH5)
UniProt Q9HBH5, sequence (Q9HBH5 whole entry, looked up): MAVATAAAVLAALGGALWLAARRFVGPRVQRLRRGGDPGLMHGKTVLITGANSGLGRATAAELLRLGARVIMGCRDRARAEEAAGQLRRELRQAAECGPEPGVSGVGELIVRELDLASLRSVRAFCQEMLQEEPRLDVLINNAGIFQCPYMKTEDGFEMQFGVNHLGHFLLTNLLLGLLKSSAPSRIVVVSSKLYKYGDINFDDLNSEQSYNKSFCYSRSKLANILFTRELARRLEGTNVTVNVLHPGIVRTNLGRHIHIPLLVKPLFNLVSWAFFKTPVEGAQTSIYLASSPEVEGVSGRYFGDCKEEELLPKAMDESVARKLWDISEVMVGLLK
inactive: ibrutinib 0.017 | [1] 0.061 | ralimetinib 0.072 | [2] 0.089 | [3] 0.012 | [4] -0.031 | [5] 0.053 | [6] -0.073 | [7] 0.032 | [8] -0.012

RINT1 (UniProt Q6NUQ1)
UniProt Q6NUQ1, sequence (Q6NUQ1 whole entry, looked up): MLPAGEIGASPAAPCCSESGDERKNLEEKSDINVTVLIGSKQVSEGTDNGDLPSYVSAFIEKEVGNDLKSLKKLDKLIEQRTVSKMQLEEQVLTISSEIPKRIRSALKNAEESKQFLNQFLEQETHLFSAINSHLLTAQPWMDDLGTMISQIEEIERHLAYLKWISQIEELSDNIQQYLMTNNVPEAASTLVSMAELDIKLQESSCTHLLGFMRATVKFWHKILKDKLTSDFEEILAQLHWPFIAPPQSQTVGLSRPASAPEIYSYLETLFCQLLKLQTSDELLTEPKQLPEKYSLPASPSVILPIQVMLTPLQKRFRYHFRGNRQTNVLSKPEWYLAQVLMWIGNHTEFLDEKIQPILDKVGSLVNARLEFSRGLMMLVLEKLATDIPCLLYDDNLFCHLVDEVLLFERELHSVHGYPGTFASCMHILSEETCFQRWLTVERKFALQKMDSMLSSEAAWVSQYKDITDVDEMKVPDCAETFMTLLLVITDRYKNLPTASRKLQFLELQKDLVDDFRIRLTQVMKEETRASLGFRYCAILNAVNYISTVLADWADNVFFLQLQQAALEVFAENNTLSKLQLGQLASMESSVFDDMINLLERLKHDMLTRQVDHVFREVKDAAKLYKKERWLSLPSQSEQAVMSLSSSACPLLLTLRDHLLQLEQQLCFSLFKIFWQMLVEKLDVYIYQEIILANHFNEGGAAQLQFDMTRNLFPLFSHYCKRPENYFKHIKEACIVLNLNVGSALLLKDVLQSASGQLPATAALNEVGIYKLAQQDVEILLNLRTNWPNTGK
inactive: ibrutinib 0.011 | [1] 0.07 | ralimetinib 0.05 | [2] -0.094 | [3] 0.016 | [4] -0.066 | [5] -0.064 | [6] -0.02 | [7] 0.012 | [8] 0.016

RPL28 (UniProt P46779)
inactive: ibrutinib -0.026 | [1] -0.011 | ralimetinib -0.003 | [2] -0.005 | [3] 0.006 | [4] -0.038 | [5] -0.066 | [6] -0.021 | [7] 0.012 | [8] 0.026

RECQL5 (UniProt O94762)
inactive: ibrutinib 0.014 | [1] -0.335 | ralimetinib 0.035 | [2] -0.015 | [3] 0.055 | [4] 0.03 | [5] -0.066 | [6] -0.044 | [7] 0.035 | [8] -0.001

RBBP8 isoform 2 (UniProt Q99708)
UniProt Q99708, sequence (Q99708 whole entry, looked up): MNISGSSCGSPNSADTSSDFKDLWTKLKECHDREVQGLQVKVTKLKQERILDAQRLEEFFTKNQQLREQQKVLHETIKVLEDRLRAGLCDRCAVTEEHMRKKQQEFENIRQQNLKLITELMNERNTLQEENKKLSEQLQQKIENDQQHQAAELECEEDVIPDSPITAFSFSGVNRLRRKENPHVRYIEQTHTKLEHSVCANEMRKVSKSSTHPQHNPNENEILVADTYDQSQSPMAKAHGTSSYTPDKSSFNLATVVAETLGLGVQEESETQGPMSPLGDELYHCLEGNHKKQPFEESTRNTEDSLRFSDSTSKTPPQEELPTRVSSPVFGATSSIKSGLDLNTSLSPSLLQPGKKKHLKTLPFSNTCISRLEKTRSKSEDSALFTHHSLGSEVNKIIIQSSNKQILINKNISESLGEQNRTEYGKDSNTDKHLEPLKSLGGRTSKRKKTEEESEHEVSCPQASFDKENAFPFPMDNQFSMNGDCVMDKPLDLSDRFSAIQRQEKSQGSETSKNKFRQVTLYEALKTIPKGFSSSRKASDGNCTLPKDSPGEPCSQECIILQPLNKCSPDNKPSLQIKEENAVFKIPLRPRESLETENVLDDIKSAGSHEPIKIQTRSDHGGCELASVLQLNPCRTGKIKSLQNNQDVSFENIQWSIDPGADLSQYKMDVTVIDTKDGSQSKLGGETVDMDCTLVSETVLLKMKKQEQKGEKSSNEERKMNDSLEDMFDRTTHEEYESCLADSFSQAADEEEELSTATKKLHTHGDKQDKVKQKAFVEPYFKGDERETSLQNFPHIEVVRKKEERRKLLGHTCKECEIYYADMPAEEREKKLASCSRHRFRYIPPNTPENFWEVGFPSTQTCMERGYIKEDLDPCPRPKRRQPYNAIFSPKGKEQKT
inactive: ibrutinib -0.204 | [1] 0.005 | ralimetinib -0.086 | [2] 0.011 | [3] -0.006 | [4] 0.003 | [5] -0.018 | [6] -0.066 | [7] -0.006 | [8] -0.143

RALA (UniProt P11233)
UniProt P11233, sequence (P11233 whole entry, looked up): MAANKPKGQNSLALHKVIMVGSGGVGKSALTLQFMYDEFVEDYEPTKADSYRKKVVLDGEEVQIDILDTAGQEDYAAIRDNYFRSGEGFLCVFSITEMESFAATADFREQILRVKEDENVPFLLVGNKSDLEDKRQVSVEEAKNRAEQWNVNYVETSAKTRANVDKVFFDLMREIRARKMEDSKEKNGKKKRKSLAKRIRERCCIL
inactive: ibrutinib 0.009 | [1] -0.01 | ralimetinib 0.006 | [2] -0.05 | [3] 0.034 | [4] -0.002 | [5] -0.001 | [6] 0.057 | [7] -0.048 | [8] -0.023

RPS4X (UniProt P62701)
inactive: ibrutinib 0 | [1] -0.003 | ralimetinib 0.009 | [2] -0.021 | [3] 0.022 | [4] -0.026 | [5] -0.116 | [6] -0.008 | [7] -0.001 | [8] 0.034

RAE1 (UniProt P78406)
UniProt P78406, sequence (P78406 whole entry, looked up): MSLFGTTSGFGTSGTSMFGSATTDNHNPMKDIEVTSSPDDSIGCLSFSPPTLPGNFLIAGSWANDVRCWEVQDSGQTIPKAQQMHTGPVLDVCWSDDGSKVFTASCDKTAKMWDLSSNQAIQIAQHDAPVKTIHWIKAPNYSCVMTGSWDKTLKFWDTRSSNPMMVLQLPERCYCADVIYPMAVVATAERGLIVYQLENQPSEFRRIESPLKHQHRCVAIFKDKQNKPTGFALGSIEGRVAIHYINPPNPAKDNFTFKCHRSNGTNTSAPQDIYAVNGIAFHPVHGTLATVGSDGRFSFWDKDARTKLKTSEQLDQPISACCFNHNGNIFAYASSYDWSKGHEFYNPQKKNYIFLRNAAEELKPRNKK
inactive: ibrutinib -0.033 | [1] -0.01 | ralimetinib 0.007 | [2] 0.185 | [3] -0.007 | [4] -0.022 | [5] 0.012 | [6] -0.064 | [7] 0.011 | [8] 0.023
